In PubChem BioAssay AID720519 (National Center for Advancing Translational Sciences (NCATS), 2013):
Records with an inconclusive call do not appear. Calls of active or inactive are those of the source. The call rests on the fitted dose curve; in most records, active means well fitted activation curve with a large enough effect; inconclusive means small, poorly fitted or top-dose-only effect; inactive means flat fitted curve, though single readings scatter.

Experiment: qHTS for Inhibitors of Cell Surface uPA Generation: Confirmatory Assay for Cherry-picked Compounds; further: 0% is about no effect
Conditions: cell surface uPA activity generation, qHTS confirmation; series mostly up to 115 µM; inhibition: at the top concentration
Procedure, shortened: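 RAW 264.7 cells at 4000/well, incubated overnight, then treated with compounds. After 24 h at 37 C, viability was read by ATPlite luminescence. An increase in signal indicates blocked uPA-dependent LF entry.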

inhibition, inactive:
CCOC(=O)N1CCN(c2c(NCCCN3CCCCCC3)c(=O)c2=O)CC1 -2.71%
Cc1ccc(S(=O)(=O)NCC(=O)OC(C)C(=O)NCc2ccc3c(c2)OCO3)cc1 (stereo not drawn) -1.17%
CC1CC(=O)Nc2ccccc2N1C(=O)Cn1cnc2ccc(Br)cc2c1=O (stereo not drawn) -0.739%
O=C(CN1C(=O)CSCC1=O)NCc1ccc(F)cc1 -0.0415%
COc1cc2c(cc1OC)CN(C(=O)c1ccc(-c3ccccc3)cc1)CC2 -3.75%
CCS(=O)c1scc(-c2ccc(Cl)cc2)c1C#N (stereo not drawn) -3.68%
COc1ccc(C(=O)N2CCN(c3ccc(C(C)=O)cc3)CC2)cc1S(=O)(=O)N1CCCC1 -2.44%
C=CCc1cc(S(=O)(=O)c2ccc(O)c(CC=C)c2)ccc1O 3.72%
COc1ncnc(NS(=O)(=O)c2ccc(N)cc2)c1OC 0.555%
O=C(N/C(=C\c1cccc([N+](=O)[O-])c1)C(=O)N1CCOCC1)c1ccc([N+](=O)[O-])cc1 -0.71%
CN(CC(=O)NCCCn1ccnc1)S(=O)(=O)c1ccc(Cl)cc1 -0.102%
Cc1[nH]c(=O)[nH]c(=O)c1S(=O)(=O)N1CCCc2ccccc21 -1.5%
CCOC(=O)C(CC)n1cnc2c(nnn2-c2ccccc2)c1=O (stereo not drawn) 0.0418%
Cc1nc2ccc(Br)cn2c1C(=O)N/N=C\c1ccccc1Cl 0.471%
COc1ccc(N2CCN(C(=O)COc3ccc4c(C)c(C)c(=O)oc4c3C)CC2)cc1 -1.45%
Cc1cccc(NC(=O)C2CCCN(S(=O)(=O)c3cccc4cccnc34)C2)c1 (stereo not drawn) -1.96%
COC(=O)CCNS(=O)(=O)c1ccc2nsnc2c1 -0.28%
O=C(NCCCn1cccn1)C1CCC(=O)N(Cc2ccccc2F)C1 (stereo not drawn) -0.984%
CCN(c1ccccc1)S(=O)(=O)c1ccc(NC(=O)c2ccco2)cc1 -2.76%
CCc1c(C)sc(NC(=S)N2CC(C)OC(C)C2)c1C(=O)OC (stereo not drawn) -1.09%
COc1ccccc1-c1ccc(SCC(=O)NCCc2ccccc2)nn1 -1.94%
COCCN(CCOC)c1nc(-c2ccc(C)cc2)nc2ccccc12 -3.08%
C#CCOCCOCCOCCNc1nc(N2CCOCC2)nc(N2CCN(C(=O)[C@H](CCC(=O)O)n3cc([C@@H](N)CCCCN)nn3)CC2)n1 -2.85%
C/C(=N\NC(=S)NC(C)C)c1ccc(Cl)s1 -2.05%
Cc1ccccc1NC1c2ccccc2C(=O)N1Cc1ccco1 (stereo not drawn) -2.23%
O=C(COc1ccccc1F)NCC(c1ccc(F)cc1)N1CCOCC1 (stereo not drawn) -0.649%
COc1ccc(NC(=O)CCNS(=O)(=O)c2ccccc2F)cc1S(=O)(=O)N1CCOCC1 -1.83%
CC1(C)CC(=O)C=C(c2ccc3ccccc3c2)C1 -0.951%
CCN(CC)S(=O)(=O)c1ccc(NC(=S)Nc2ccc(F)cc2)cc1 -2%
Cc1cc2c(cc1S(=O)(=O)Nc1ccc(F)cc1)n(C)c(=O)c(=O)n2C -1.34%
COc1ccccc1NC(=O)Cn1nnc(-c2ccccc2NC(=O)c2cc3ccccc3oc2=O)n1 -2.06%
COc1ccc(NC(=O)c2nn(C)c3c2CS(=O)(=O)c2ccccc2-3)cc1 -1.07%
O=C(NCCN1CCOCC1)c1ccc2c(c1)N(Cc1ccc(Cl)cc1)CCS2 1.95%
CN(C)c1ccc(S(=O)(=O)N2CCC(Cc3ccccc3)CC2)cn1 -0.623%
O=C(NNC(=O)C1CC(c2cccs2)=NO1)Nc1ccccc1 (stereo not drawn) -1.17%
O=C(NCc1ccco1)/C(=C\c1cccs1)NC(=O)c1ccccc1 -0.346%
COCCNC(=S)N(CCc1c(C)[nH]c2ccccc12)Cc1ccco1 -2.32%
Cc1[nH]c2ccc(C(=O)OC(C)C(=O)NC3CCCCC3C)cc2c1C (stereo not drawn) -3.36%
